Potency and affinity values are given separately. Calls of active or inactive are those of the source.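 Rule for the calls: active = signal-lowering compounds whose fitted half-maximal concentration is at or below twice the top tested dose in every run; inconclusive = runs disagree, flat 30 to 70% inhibition, or poor curve fit; inactive = the rest.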
molecular target: Protein S100-A4 (Homo sapiens) (UniProt P26447); test: human S100A4 peptide interaction inhibition curves – biochemical, fluorescence polarization, cherry-picked hits, dose response (AID 687001); details: FP, S100A4/TAMRA-myosin IIA peptide binding; series mostly up to 11 µM
Sequence (P26447 whole entry, looked up): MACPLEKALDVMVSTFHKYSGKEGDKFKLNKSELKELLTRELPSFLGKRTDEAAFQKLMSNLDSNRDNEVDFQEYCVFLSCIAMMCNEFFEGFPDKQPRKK

outcome, inactive:
COc1ccc(/C=C2/CCCc3ccccc3C2=O)cc1
C[C@H]1CN([C@@H](C)CO)C(=O)c2cc(NC(=O)NC3CCCCC3)ccc2O[C@@H]1CN(C)C(=O)Nc1ccccc1
COC(=O)C[C@@H]1CC[C@H](NC(=O)c2cnccn2)[C@@H](CO)O1
COc1ccc(-c2cnc(SCCNC(=O)c3ccc4c(c3)OCO4)[nH]2)cc1
O=C(c1ccc(Br)o1)N1CCC(Cc2ccccc2)CC1
COCCCNc1nc2ccccc2nc1NS(=O)(=O)c1cc(Cl)ccc1Cl
CC(=O)N1c2ccc(S(=O)(=O)N3CCC(C(=O)Nc4ncccc4C)CC3)cc2CC1C (stereo not drawn)
CCCCn1c(O)c(/C=C2\C=Nc3ccccc32)c(=O)[nH]c1=O
CCOc1ccc(S(=O)(=O)N2CCCC(C(=O)NCC3CCCO3)C2)cc1Cl (stereo not drawn)
CC(=O)N1CCCCN2[C@H](CO)[C@H](c3ccc(C#Cc4ccccc4F)cc3)[C@@H]2C1
C[C@@H]1CN([C@H](C)CO)S(=O)(=O)c2ccc(C3=CCCCC3)cc2O[C@@H]1CN(C)Cc1cncnc1
Cc1ccc(C(=O)N/C(=C/c2ccc(C(C)C)cc2)C(=O)NCCCN2CCOCC2)cc1
CC1Cc2ccccc2N1NC(=O)c1ccc(Cl)c(S(N)(=O)=O)c1 (stereo not drawn)
Cn1c(=O)[nH]c(=O)c2c1nc(SCC(=O)O)n2CCOc1ccccc1
COc1ccc(C2SCCN2S(=O)(=O)c2ccc(F)cc2)cc1OC (stereo not drawn)
O=C(Cc1ccncc1)NCC[C@@H]1CC[C@@H](NC(=O)C2CCOCC2)[C@@H](CO)O1
CSC[C@H]1CN(Cc2cccnc2)C(=O)[C@@H]1CC(=O)Nc1ccc(Br)cc1
CCN1C(=O)c2ccccc2S(=O)(=O)c2ccc(C(=O)NCC(OC)OC)cc21
CC[C@]12c3[nH]c4ccc(Cl)cc4c3CCN1C(=O)[C@@H](CC(=O)NCCCn1ccnc1)C[C@@H]2C(=O)N1CCN(C(=O)c2ccco2)CC1
Cc1nn(-c2ccc(N3CCOCC3)nn2)c(C)c1CCC(=O)N1CCN(C)CC1
CCN(C[C@H]1[C@H](c2ccccc2)[C@H](CO)N1C(C)=O)C(=O)c1ccccn1
COc1cccc(CN2CC3(CN(C)C3)c3c([nH]c4cc(OC)ccc34)[C@@H]2CO)c1
Cc1ccc2c(nc3s/c(=C\c4ccc(-c5ccccc5C(=O)O)o4)c(=O)n32)c1C
CCCCCC(=O)Nc1ncc2c(n1)CC(c1cccs1)CC2=O (stereo not drawn)
CC(C)(C)C1CCSC2=NCCC[C@]2(c2ccccc2)C1 (stereo partly drawn)
Cc1cc(C(=O)CSc2nc(N)cc(=O)[nH]2)ccc1F
C[C@H](CO)N1C[C@H](C)[C@H](CN(C)CC2CC2)OCc2ccccc2-c2c(n(C)c3ccccc23)C1=O
O=C(COC(=O)C1CC1)NCCc1ccccc1
Cc1oc(-c2ccc(Cl)cc2)nc1CS(=O)CC(=O)NCCCN1CCN(Cc2ccccc2)CC1 (stereo not drawn)
O=C(NCCCc1ccccc1)c1cccc(NC(=O)C2CCC2)c1
CCOC(=O)N1CCN(S(=O)(=O)c2ccc(C)c(C(=O)NC3CCCCC3)c2)CC1
COc1ccc(C2/C=C\CN(S(=O)(=O)c3cccc4cccnc34)CC(=O)N2Cc2ccc(F)cc2)cc1 (stereo not drawn)
Cc1ccc(-c2csc(NC3OC(=O)c4ccccc43)n2)cc1 (stereo not drawn)
O=C(O)c1ccc(/C=C2\SC(=S)N(NC(=O)c3ccccc3)C2=O)cc1
CCN(CC(=O)Nc1c(F)cccc1F)C(=O)CNC(=O)c1cccs1
Nc1c(C(=O)Nc2ccc3c(c2)OCCO3)nnn1Cc1ccc(F)cc1
O=C1NC[C@H](c2ccccc2)OC(=O)[C@H](Cc2ccc(F)cc2)C/C=C\C[C@H]1CC(=O)N(CCO)Cc1ccccc1
COCCN(C(=O)COC(=O)COc1ccc2ccccc2c1)c1c(N)n(Cc2ccccc2)c(=O)[nH]c1=O

Reference: PubChem BioAssay AID687001 (Broad Institute, 2013)
